# PubChem BioAssay (Tox21)
# Results filed as inconclusive are left out. A call without a number means that no potency is given here. Calls of active or inactive are those of the source. Calls come from the whole dose curve; as a rule, active = well fitted inhibition curve with a large enough effect in the repeat runs; inconclusive = weak or mixed curves; inactive = no such curve, though single readings can be large or run the other way.
# Experiment: qHTS assay to identify small molecule antagonists of the thyroid receptor (TR) signaling pathway (AID 743065); note: nearly all actives have a fitted effect of over 55% in size
# Details: GH3.TRE-Luc, T3-stimulated luciferase inhibition, 23.5 h; series mostly up to 70.3 µM
# Text: U.S. Tox21 Program National Center for Advancing Translational Sciences [NCATS] NIH Chemical Genomics Center [NCGC] U.S. Environmental Protection Agency [EPA] National Institutes of Environmental Health Sciences [NIEHS] National Toxicology Program [NTP] U.S. Food and Drug Administration [FDA] Tox21 Assay Overview: Thyroid receptor (TR), a nuclear hormone receptor, plays an important role in development, proliferation, differentiation, metabolism, brain function, and cardiovascular system. […] To profile the Tox21 10K compound library in TR signaling, a cell-based GH3-TRE-Luc assay (GH3.TRE-Luc cell line, developed by the laboratory of Dr. Albertinka J. Murk, Wageningen University) was used to measure the inhibition of TR. GH3 (rat pituitary tumor) cells stably expressing a TR activity sensor consisting of two TR response elements and a luciferase reporter gene.
# Tox21 Assay Protocol Summary: GH3.TRE-Luc cells were dispensed at 1500 cells/4 uL/well into 1536-well white solid bottom plates using a Multidrop Combi dispenser (Thermo Fisher Scientific Inc., Waltham, MA). After the assay plates were incubated at 37 C for 4 hours, 23 nL of library compound or DMSO controls was transferred to the assay plates by a pintool station (Kalypsys, San Diego, CA), followed by addition of 1 ul of T3 (1 nM, final concentration in the wells) to stimulate TR transactivation. The assay plates were incubated at 37 C for 23.5 h, and then 1 uL of CellTiter-Fluor reagent (Promega, Madision, WI) of measuring cytotoxicity was added to each well using a Bioraptr Flying Reagent Dispenser (FRD) workstation (Beckman Coulter, Indianapolis, IN, USA). The plates were incubated at 37 C and 5% CO2 for additional 30 min, and fluorescence intensity was measured by a ViewLux plate reader (PerkinElmer, Shelton, CT). For measuring luciferase reporter gene activity, 4 uL of ONE-Glo Luciferase Assay reagent (Promega) was added to each well using a Bioraptr FRD (Beckman Coulter), followed by 30 min incubation at room temperature. The luminescence intensity of plates was recorded by a ViewLux plate reader (PerkinElmer, Shelton, CT).
SMILES,Potency,"activity, negative = inhibition"
CC(C)=CC(=O)O,inactive,–
CN(C)N=Nc1ccccc1,inactive,–
C1=C\CC/C=C\CC/C=C\CC/1,inactive,–
C=C(C)C1CC=C(C)C(O)C1 (stereo not given),inactive,–
NC(=S)Nc1cccc2ccccc12,–,-4.6% [at 8.44 µM] (inactive)
CC(=O)OC(C)(C)C,inactive,–
CCCCCOC(=O)Nc1nc(=O)n([C@@H]2O[C@H](C)[C@@H](O)[C@H]2O)cc1F,inactive,–
COC(=O)c1ccc(C(=O)OC)c(C(=O)OC)c1,inactive,–
CCC(C)OC(=O)N1CCCCC1CCO (stereo not given),inactive,–
CCO[Si](C)(OCC)OCC,inactive,–
NS(=O)(=O)c1cc(C2(O)NC(=O)c3ccccc32)ccc1Cl (stereo not given),inactive,–
CC(C)(O)c1ccccc1,inactive,–
C#CC(C)(O)CC(C)C (stereo not given),inactive,–
CC(C)(C)OC(=O)N1C[C@@H](F)C[C@H]1C(=O)O,inactive,–
O=C(O)c1ccccc1-c1ccc(C(F)(F)F)cc1,inactive,–
CC(C)=CCC/C(C)=C/C(=O)O,inactive,–
COC[C@H](c1ccc(C(F)(F)F)cc1)N1CCN(C2(C)CCN(C(=O)c3c(C)ncnc3C)CC2)C[C@H]1C,inactive,–
O=C1C(CCS(=O)c2ccccc2)C(=O)N(c2ccccc2)N1c1ccccc1 (stereo not given),inactive,–
OCC(CO)(CO)COCC(CO)(CO)CO,inactive,–
Cn1ccc2cc3c(cc21)CCN3C(=O)Nc1cccnc1,inactive,–

SMILES,Potency,"activity, negative = inhibition"
COc1cc(C(=O)N2CCOCC2)cc(OC)c1OC,inactive,–
COc1cccc(OC)c1,inactive,–
CCOC(=O)[C@H](CCc1ccccc1)N[C@@H](C)C(=O)N1CCC[C@H]1C(=O)O,inactive,–
CCc1cc(S(=O)(=O)O)c2cc(C(C)C)cccc1-2,inactive,–
NCC[C@H](O)C(=O)N[C@@H]1C[C@H](N)[C@@H](O[C@H]2O[C@H](CN)[C@@H](O)[C@H](O)[C@H]2O)[C@H](O)[C@H]1O[C@H]1O[C@H](CO)[C@@H](O)[C@H](N)[C@H]1O,inactive,–
COc1cc(O)cc(O)c1,inactive,–
Cc1onc(-c2ccccc2)c1-c1ccc(S(N)(=O)=O)cc1,inactive,–
NC(=O)c1ncn([C@@H]2O[C@H](CO)[C@@H](O)[C@H]2O)c1N,inactive,–
NC(N)=NS(=O)(=O)c1ccc(N)cc1,inactive,–
O=C(O)c1ccc[n+]([O-])c1,inactive,–
N#CCc1ccccc1[N+](=O)[O-],inactive,–
CC(=O)N[C@@H](CCC(N)=O)C(=O)O,inactive,–
C=C[Si](OC)(OC)OC,inactive,–
O=C(O)C(O)[C@H](O)[C@@H](O)[C@H](O)[C@H](O)CO (stereo not given in full),inactive,–
NC(CS)C(=O)O (stereo not given),inactive,–
COc1cccc(Br)c1,inactive,–
O=C(O)c1ccccc1S,inactive,–
CCCC=O,inactive,–
O=C(O)CCNC(=O)c1ccc(N=Nc2ccc(O)c(C(=O)O)c2)cc1,inactive,–
C=CCSCC1Nc2cc(Cl)c(S(N)(=O)=O)cc2S(=O)(=O)N1 (stereo not given),inactive,–
